# GLP1R cytotox: qHTS of GLP-1 Receptor Inverse Agonists: Cytotox Screen | 410,000 tested, 0.13% active | HEK293 cAMP-luciferase reporter cells, luminescence, 24 h | Potency, µM (highest dose often 38.3 µM), usual class: inhibitors;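 further: loss of luciferase light is scored as toxicity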
#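 Here, cytotoxicity is scored as loss of luminescence. The MLSMR collection was tested on cells seeded in medium containing 10% Nu serum, with a 24 hr compound exposure preceded by 12 hours of culture.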
# GLP-1R inv ag: qHTS of GLP-1 Receptor Inverse Agonists (Inhibition Mode); Glucagon-like peptide 1 receptor (Homo sapiens), P43220; HEK293 GLP-1R CRE-luciferase, luminescence, 24 h; GLP-1R form is constitutively active; Potency, µM (titrated, usually from 38.3 µM), hits mostly inhibitors; 410,000 tested, 1.6% active; AID 624417, 2012; further: nearly all actives have a fitted effect of over 55% in size
# Target sequence (P43220 whole entry, looked up): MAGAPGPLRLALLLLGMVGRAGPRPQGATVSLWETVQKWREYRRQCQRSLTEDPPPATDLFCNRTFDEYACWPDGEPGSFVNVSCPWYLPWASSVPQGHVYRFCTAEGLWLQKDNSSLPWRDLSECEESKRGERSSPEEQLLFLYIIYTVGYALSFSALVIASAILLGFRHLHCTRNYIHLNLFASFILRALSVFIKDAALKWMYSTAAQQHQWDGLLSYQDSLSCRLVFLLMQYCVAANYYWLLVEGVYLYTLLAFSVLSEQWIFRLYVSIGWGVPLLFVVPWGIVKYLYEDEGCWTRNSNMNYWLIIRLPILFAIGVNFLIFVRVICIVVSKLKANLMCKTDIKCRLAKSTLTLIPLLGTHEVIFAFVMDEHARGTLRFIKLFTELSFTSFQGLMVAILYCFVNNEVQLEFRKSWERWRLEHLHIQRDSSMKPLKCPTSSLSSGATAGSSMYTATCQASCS
#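 Inverse agonism was detected as reduced cAMP-driven luciferase luminescence after 24 h compound treatment. The cells were HEK293 clones expressing constitutively active human GLP-1R with the reporter. Reporter-only and GPR119 cell lines served as counterscreen controls.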
# PTHR1 ag: qHTS for PTHR1 Agonists: Primary Screen | Parathyroid hormone/parathyroid hormone-related peptide receptor (Homo sapiens), Q03431 | HEK293 GP2 PTHR1 cells, GloSensor cAMP luminescence, 1 h | Potency, µM (doses to about 115 µM), usual class: activators | 410,000 tested, 0.075% active; further: nearly all actives have a fitted effect of over 55% in size
#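 HEK-293-derived GP2 cells expressing PTHR1 and a GloSensor cAMP reporter, 3,000/well, plated overnight, given luciferin plus IBMX (each 0.5 mM as added) for 1 h at 37 °C, then compound for 1 h at 37 °C. Luminescence was read after 15 min at room temperature.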
# GLP-1R agonist: qHTS of GLP-1 Receptor Agonists; 380,000 tested, 0.007% active; Potency, µM (titrated, usually from 45.6 µM), actives largely listed as activators; HEK293 GLP-1R CRE-luciferase, luminescence, 4-6 h; cells express a hypersensitive GLP-1R form; Glucagon-like peptide 1 receptor (Homo sapiens), P43220
# A number is an active result; - = inactive; ? = inconclusive; . = not tested or not shown. Sampled rows, rich in hits. Any-hit rate of the full collection: about 1.7%. The call rests on the fitted dose curve; in most records, active means well fitted curve in the direction sought with a large enough effect; inconclusive means small, poorly fitted or top-dose-only effect, or another doubt; inactive means no such curve, though single readings can be large; an effect the other way counts as inactive or inconclusive.
SMILES,GLP1R cytotox,GLP-1R inv ag,PTHR1 ag,GLP-1R agonist
CCCSc1ncc(Cl)c(C(=O)Nc2c(C(=O)c3ccc(C)cc3)oc3ccccc23)n1,-,-,-,.
CC(=O)n1cc(N(C(=O)CCl)c2ccc(Cl)cc2)c2ccccc21,?,11.2µM,-,-
CSc1cccc(N2C(=O)N(CC(=O)NCc3ccccc3Cl)c3ccccc3S2(=O)=O)c1,-,-,-,-
O=C(CC(c1ccccc1)c1ccccc1O)N1CCCC1 (stereo not given),-,-,-,-
N#CCc1ccc(OCCCN2CCC(C(O)(c3ccccc3)c3ccccc3)CC2)cc1,?,?,-,-
Cc1cc(C)c(Cn2c(C)c(CNCCCc3ccccc3)c(C(=O)O)c2C)c(C)c1,-,-,-,.
Cc1ccc(CNC(=O)Cn2ccn(-c3cccc(Cl)c3)c(=O)c2=O)cc1,-,-,-,.
Cc1ccc(C(=O)N2CCC(Cc3ccccc3)CC2)cc1[N+](=O)[O-],-,10µM,-,-
C/C(=C\C(=O)c1ccc(Br)cc1)NNC(=O)c1ccc(O)cc1,?,4.5µM,-,-
CCOC(=O)c1c(C)[nH]c(C)c1C(=O)CSc1nc2ccccc2c(=O)n1-c1ccc(CC)cc1,-,10µM,-,-
CCOC(=O)C1=C(CNCCc2ccc(Cl)cc2)NC(=O)NC1c1cccc([N+](=O)[O-])c1 (stereo not given),-,10µM,-,-
CO/N=C/C(=N\Nc1ccccc1)C(=O)c1ccccc1,-,?,-,-
CCOC(=O)C1=C(CN2CCN(c3cc(C)ccc3C)CC2)NC(=O)NC1c1ccccc1 (stereo not given),-,8.91µM,-,-
Cc1ccc(CSCCNC(=O)CCSc2ccccc2)cc1,-,10µM,-,-
O=C(NCCc1ccccc1)c1ccc2c(c1)N(Cc1ccc(Cl)cc1)C(=O)c1ccccc1S2(=O)=O,-,?,-,-
Cc1nn(-c2ccccc2)c(Cl)c1C1C(C#N)=C(N)OC2=C1C(=O)CC(C)(C)C2 (stereo not given),?,?,-,-
Cn1cnc(S(=O)(=O)N2CCC(C(=O)NCc3ccc(Cl)cc3)CC2)c1,-,-,-,.
COc1cc(CN2CCC(C(=O)NC(c3ccc(F)cc3)c3ccc4ccccc4n3)CC2)cc(OC)c1 (stereo not given),-,2.8µM,-,-
CO/N=C(/CNC(=O)c1cccc(Cl)c1)c1ccc(Cl)cc1,-,11µM,-,-
Cc1cccc(-c2cccc(NC(=O)C3CCCN(C(=O)c4csc(C)n4)C3)c2)c1 (stereo not given),-,5µM,-,-
O=C(O)c1ccc(/C=C2/SC(=S)N(Cc3ccccc3)C2=O)cc1,-,-,-,-
CCc1ccc(OCC(=O)N(Cc2ccco2)Cc2ccccc2Cl)cc1,-,10µM,-,.
O=C(c1ccc2c(c1)N(Cc1ccc(F)cc1)C(=O)c1ccccc1S2=O)N1CCC(Cc2ccccc2)CC1 (stereo not given),-,?,-,-
Cc1ccsc1C(=O)N(c1nc2ccccc2s1)c1c(C)cccc1C,-,7.94µM,-,-
O=C1Nc2ccc(Br)cc2/C1=C/C1CC=CCC1 (stereo not given),-,4.5µM,-,-
SMILES,GLP1R cytotox,GLP-1R inv ag,PTHR1 ag,GLP-1R agonist
Cc1ccc(Nc2cc(C)nc(NCc3ccccc3)n2)cc1,?,?,-,-
COCC1=C(C(=O)OC(C)OC(=O)OC(C)C)N2C(=O)C(NC(=O)/C(=N\OC)c3csc(N)n3)C2SC1 (stereo not given),.,.,.,-
COC(=O)c1cccc(NC(=O)/C=C/c2ccc3c(c2)OCO3)c1,-,3.5µM,-,-
Cc1ccc(CN(Cc2ccco2)C(=O)c2oc3cc(Br)ccc3c2C)cc1,-,?,-,.
Cc1c(O)ccc2c(CN3CCN(C/C=C/c4ccccc4)CC3)cc(=O)oc12,-,3.5µM,-,-
CCCCCCCCCCCC[n+]1ccc2ccccc2c1,.,.,.,-
COc1ccc(C(OCC(O)CNCCc2ccccc2)c2ccc(OC)cc2)cc1 (stereo not given),?,?,-,-
CC(OC(=O)c1oc2ccccc2c1COc1ccccc1)C(=O)NC(N)=O (stereo not given),-,-,-,-
Cc1ccccc1N(C(=O)c1cccs1)c1nc2ccccc2s1,-,2.24µM,-,-
Cc1ccccc1NC(=O)Cn1c(=O)n(CCC(=O)NCc2ccc3c(c2)OCO3)c(=O)c2sccc21,-,-,?,.
COC(=O)[C@@]12C[C@@H](CC(=O)NCC34CC5CC(CC(C5)C3)C4)C(=O)N(Cc3ccco3)C1=CCC(C)(C)C2,-,10µM,-,.
COC(=O)c1cc(NC(=O)CC2SC(=Nc3ccccc3)N(CCc3c[nH]c4ccccc34)C2=O)cc(C(=O)OC)c1 (stereo not given),?,4.5µM,-,-
CCc1ccc(NC(=O)c2ccc(F)c(S(=O)(=O)NCCc3ccc(OC)c(OC)c3)c2)cc1,-,10µM,-,.
Cc1ccccc1OCC(=O)Nc1ccc(N2CCN(C)CC2)c(Cl)c1,-,4.47µM,-,-
COc1ccc(NC(=O)Nc2ccc(F)cc2)cn1,-,-,-,-
Cc1ccc(CN(Cc2ccco2)C(=O)c2ccc(Cl)cc2Cl)cc1,-,12.6µM,-,.
CN(CCCNC(=O)C1CCC(CNS(=O)(=O)c2ccccc2)CC1)Cc1ccccc1 (stereo not given),-,3.5µM,-,-
CC(=O)c1cccc(NC(=O)NCCc2ccc(Cl)cc2)c1,-,?,-,-
Cc1cc(C)c2nc(N(CCCN(C)C)C(=O)C3=COCCO3)sc2c1,?,4.5µM,-,-
Cc1ccn2c(=O)c(C(=O)NCCc3ccccc3)c(O)nc2c1,-,-,-,-
CCOCCCNC(=O)c1ccc2c(=O)n(CCc3ccc(OC)c(OC)c3)c(=O)[nH]c2c1,-,-,-,.
Cc1sc(-n2cccc2)c(C(C)NC(=O)Nc2cccc(C(F)(F)F)c2)c1C (stereo not given),-,8.91µM,-,.
COc1ccc(-c2cc(C(=O)Nc3c(Cl)cccc3Cl)no2)cc1OC,-,-,-,.
O=C(OCC(=O)N(CCc1ccccc1)Cc1ccccc1)c1cccc(O)c1,-,?,-,-
CSc1ccccc1NC(=O)CN(C)Cc1ccc(Br)cc1,-,7.1µM,-,-
O=C(O)CCn1cc(/C=C\C(=O)c2ccc(Cl)cc2)c(-c2cccc(Br)c2)n1,-,13µM,-,-
COc1ccc(C(=O)CN2CCN(CCN3C(=O)c4cccc5cccc(c45)C3=O)CC2)cc1,-,?,-,-
CC1(C)Cc2cccc(C(=O)NC3CCN(Cc4ccccc4)CC3)c2O1,-,10µM,-,-

# Source: PubChem BioAssay (National Center for Advancing Translational Sciences (NCATS))
